Drawing on PubChem BioAssay (NCI), this text covers growth for 40 molecules.

The panel holds about 83,000 compounds, 20% with a hit somewhere; the sample as a whole holds those more often.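 Cells were grown in 96-well plates and exposed to the test compound at a single concentration for 48 hours; results are reported as percent growth, with values below 10 considered active.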 Unmarked numbers belong to inactive results. Calls of active or inactive are those of the source.

The test concerns TK-10 renal. As to the kind of experiment: NCI-60 one-dose screen, 48 h (100 = growth as untreated, 0 = no growth, -100 = all killed). Conditions: 10 µM unless noted. How it is done: Growth inhibition of the TK-10 human tumor cell line is measured as a screen for anti-cancer activity. Cells are grown in 96 well plates and exposed to the test compound for 48 hours. Compounds are tested at a single concentration, which is 10^-5 M for most compounds. The reported endpoint is percent growth (GI% or GIPRCNT), where numbers from 0 - 100% represent growth inhibition, and numbers from -100% - 0 represent cell death. For example, a value of 40 represents 60% growth inhibition. A value of 0 means no net growth occurred over the course of the experiment. A value of -40 indicates 40% of cells at the beginning of the experiment died by the end of the experiment. A value of -100 means all cells are dead at the end of the experiment.
NCI-60 Human Tumor Cell Lines Screen was performed using the standard one-dose NCI protocol, which is described in more detail at https://dtp.cancer.gov/discovery_development/nci-60/default.htm.
Compounds with GIPRCNT values below 10 were considered active. Activity score was based on GIPRCNT using the following formula: […]
Score is 0 for GIPRCNT values of 100 or above, 50 for GIPRCNT values of 0, and 100 for GIPRCNT values of -100.
In the case of `Oc1ccc(N=Nc2nccs2)c(O)c1`, the growth is 60.3%. For the molecule `O=C(O)CC1CCCCC1c1ccccc1` (stereo not given), the growth is 100%. As for `CNc1cc(C(=O)O)nc(NC)n1`, the growth was 99.2%.

As for `COc1ccc(C=C2c3ccccc3-c3ccccc32)cc1`, the growth was 68.6%.

Take `CC1Cc2c(Cl)ncnc2N(C)c2ccccc21` (stereo not given): the growth was 15.1%.

Consider `O=C(O)c1cc([N+](=O)[O-])ccc1Br`, for which the growth is 95.5%. For `CCOC(=O)c1c[nH]n2c(=S)ncnc12`, the growth is 99.6%.

For `N#Cc1ccc(-c2ccc(COc3ccc(CC4SC(=O)NC4=O)cc3)cc2)cc1` (stereo not given), the growth is 85.9%. The result for `C[n+]1c(-c2ccccc2)c2cc(N)ccc2c2ccccc21` reads 90.4%; that for `CCN(CC)CCS(=O)(=O)CCNc1ccnc2cc(Cl)ccc12`, 13.5%. The result for `Cc1ccc(S(=O)(=O)Oc2ccc(Br)cc2Br)cc1` reads 94.9%. The result for `C#CCNC(=O)CC[C@@H](C)[C@H]1CC[C@H]2[C@@H]3CC[C@@H]4CC(=O)CC[C@]4(C)[C@H]3CC[C@]12C` reads -16.8% [100 µM] (active); that for `c1nc(N2CCOCC2)c2[nH]ccc2n1`, 95.3%; that for `Fc1cc2[nH]ncc2c2c3c(c(-c4cn[nH]c4)nc12)CCCC3`, 20%. On to `CCOC(=O)n1cc(C2=C(c3ccc(OC)c(OC)c3)COC2=O)c2ccccc21`, for which the growth is 53.7%. Consider `Cc1ccc(NCCN2CCCCC2)c2c(=O)c3ccccc3sc12`, for which the growth was 42.6%.

In the case of `CCN(CCNc1ccc(C)c2sc3cc(Cl)ccc3c(=O)c12)CC(C)O` (stereo not given), the growth is 76.7%.

For the molecule `COc1ccc(-c2cc(-c3ccccc3)nc(SCCCCCC(=O)NO)n2)cc1`, the growth was 34.8%. Take `CC1(C)C(=O)/C(=C\c2cccnc2)C[C@]2(C)[C@H]3CC[C@@H]4[C@H]5[C@H](C(=O)/C=C/c6cccnc6)CC[C@]5(C(=O)O)CC[C@@]4(C)[C@]3(C)CC[C@@H]12`: the growth was -89.5% [100 µM] (active).

Consider `CSc1cccc([N+](=O)[O-])c1`, for which the growth is 108%. The result for `CC1(C)C(=NO)C(C)(C)C1=NO` reads 104%; that for `CCCCCCCCCN(CCCCCCCCC)C(C)C(=O)c1ccc2cc(Br)c3ccccc3c2c1` (stereo not given), 93.7%. For `CN(C)Cc1ccc[nH]1`, the growth is 131%. For `CC(=O)CC(=O)SC1=NCCS1`, the growth was 110%. With `C=CC1=C(C)C2=NC1=CC1=NC(=CC3=C(C)C4=C(O)C(C(=O)O)C(=C5NC(=C2)C(C)C5CCC(=O)O)C4=N3)C(CC)=C1C` (stereo not given), the growth is 106%.

Consider `CC1(C)S[C@@H]2[C@H](NC(=O)[C@H](C(=O)O)c3cccs3)C(=O)N2[C@H]1C(=O)O`, for which the growth is 103%. For `CC[C@@](C)(NC(=O)[C@H](C)NC(=O)CCNC(=O)C(C)(C)NC(=O)[C@H](C)NC(=O)[C@@H]1CCCN1C(=O)[C@@](C)(CC)NC(=O)[C@H](Cc1ccccc1)NC(=O)C1CCCN1C(=O)C(C)(C)NC(=O)C1CCCN1C(=O)C(C)(C)NC(C)=O)C(=O)NCCC(=O)N[C@@H](CC(C)C)C(=O)NC(C)(C)C(=O)NCCC(=O)N[C@@H](CC(C)C)C(=O)NC(C)(C)C(=O)NC(C)(C)C(=O)N[C@@H](CC(C)C)C(=O)NCCC(=O)NCO` (stereo not given in full), the growth was -98.9% (active). As to `Cc1cc(C)c(O)c(CNCCCNCc2cc(C)cc(C)c2O)c1`, the growth was 77%.

`COc1ccc(NC(=S)NNc2ccc(-c3ccc(OC)c(OC)c3)nn2)cc1`: the growth is 105%. For the molecule `C=C(C)[C@@H]1CC[C@]2(COCCC#N)CC[C@]3(C)[C@H](CC[C@@H]4[C@@](C)(CCCNCCC#N)[C@H](C(=C)C)CC[C@]43C)[C@@H]12`, the growth is 49.7% [100 µM]. For `COc1cc2c(c(OC)c1)C1c3cc(OC)ccc3NC(=O)N1CC2` (stereo not given), the growth is 82.5%.

On to `O=C(NCCO)c1cccnc1`, for which the growth is 81%. The figure for `O=C(Nc1ccc(Nc2ccncc2)cc1)c1ccc([N+](=O)[O-])cc1` is 90.4%; for `COc1ccc(-c2ccc(NNC(=O)c3ccc(F)cc3)nn2)cc1OC` it is 43.7%. For `CCN(CC)CCCC(C)Nc1c2ccc(C)cc2nc2ccc(OC)cc12` (stereo not given), the growth is 15.4%. The figure for `NC(=O)CC1C=CCC1` (stereo not given) is 89.2%. Turning to `CCC(Br)(CC)C(=O)c1ccc(OCC(=O)O)c(Cl)c1Cl`, the growth is 125%. With `C=C(C)[C@@H]1CC[C@]2(C(N)=O)CC[C@]3(C)[C@H](CC[C@@H]4[C@@]5(C)C/C(=C/c6cccnc6)C(=O)C(C)(C)[C@@H]5CC[C@]43C)[C@@H]12`, the growth is 23.5% [100 µM]. Regarding `N#C/C(C(=O)c1ccccc1)=C1/C(=O)Nc2ccc(F)cc21`, the growth is 122%. For the molecule `COc1cc2c(O)n(CCCN3CCOCC3)c3c4cnc5cccc(c(=O)c3c2cc1OC)c54`, the growth was 73.7%.
